DRD3 agonist = agonists of human D3 dopamine receptor | D3R DiscoveRx beta-arrestin cells, luminescence, 90 min | max activation, % | 410,000 tested, 0.58% active | P35462; in the data active = max activation above about 30%; note: 0% is about no effect
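Cells at 1500/well, incubated overnight, then treated with pinned compounds (dopamine as control) for 90 min at 37 degrees C. DiscoveRx reagent added for 30 - 60 minutes at room temperature; luminescence read.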
DRD3 antagonist = blocks the human D3 dopamine receptor | P35462 | 360,000 tested, 2.5% active | max response, negative = inhibition, % | D3R cells, DiscoveRx beta-arrestin luminescence, antagonist mode; active compounds read low; in the data active = max response below about -50%; inconclusive = no clear call, values can overlap the other calls; note: % is set by controls: 0 for no effect and ±100 for the full control effect
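Cells plated overnight at 1500 cells/well, then exposed to library compounds with dopamine controls for 90 minutes at 37 degrees C. DiscoveRx reagent added for 30–60 minutes at room temperature; luminescence read, quantitative HTS format.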
D1 ag = activates the human D1 dopamine receptor | HEK293 T-REx D1 cells, calcium flux, agonist mode | activation, % at 2 µM | P21728 | 360,000 tested, 1% active; in the data active = activation above about 30%; note: 0% is about no effect
Target sequence (P21728 whole entry, looked up): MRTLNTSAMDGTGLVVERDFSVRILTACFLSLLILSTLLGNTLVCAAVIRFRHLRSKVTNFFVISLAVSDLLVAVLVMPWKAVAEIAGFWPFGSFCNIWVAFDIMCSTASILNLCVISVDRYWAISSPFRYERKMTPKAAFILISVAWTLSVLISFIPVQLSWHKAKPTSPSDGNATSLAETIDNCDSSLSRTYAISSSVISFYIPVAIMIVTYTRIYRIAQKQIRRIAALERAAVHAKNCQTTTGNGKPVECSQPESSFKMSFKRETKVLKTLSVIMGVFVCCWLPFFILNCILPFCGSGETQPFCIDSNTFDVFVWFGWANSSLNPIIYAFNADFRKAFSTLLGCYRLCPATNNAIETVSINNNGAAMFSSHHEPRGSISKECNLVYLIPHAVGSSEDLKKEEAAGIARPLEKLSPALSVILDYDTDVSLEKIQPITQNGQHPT
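Agonism was scored from calcium flux recorded over 180 s (1 read/s) after pintool compound addition, following a 10-cycle baseline. Cells were inducible force-coupled HEK293 TREx D1, plated overnight at 30 C and loaded with no-wash calcium dye.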
D1 potentiator = human D1 dopamine receptor positive modulation; potentiation, % at 10 µM; HEK293 TREx D1 cells, calcium flux, dopamine EC20 potentiation; 360,000 tested, 0.036% active; P21728; in the data active = potentiation above about 30%; note: 0% is about no effect
D1 antag = antagonists of human D1 dopamine receptor; HEK293 TREx D1 cells, calcium flux, dopamine EC80; active compounds read low; activity change, negative = inhibition, % at 10 µM; 360,000 tested, 3.2% active; AID 504652; in the data active = activity change below about -30%; note: % is set by controls: 0 for no effect and ±100 for the full control effect
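Kinetic fluorescence of a calcium dye serves as the read-out. D1-expressing Hek293 Trex cells, induced overnight at 30 C, are exposed to compound for 180 s before an EC80 dopamine addition, then read 180 s further.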
Active calls of the source: *; u = inconclusive; x = no result given. This is a sample that favours compounds with a hit; in the whole collection about 6% have one here.

SMILES	DRD3 agonist	DRD3 antagonist	D1 ag	D1 potentiator	D1 antag
COc1ccc(Br)cc1CN1CCN(CCO)CC1	-32	-87*	4	6	19
CCN(CC)c1ccc(CN2CC=C(c3ccc(F)cc3)CC2)cc1	-17	-67*	5	-18	7
CC[C@]1(O)CC[C@H]2[C@@H]3CCC4=CCCC[C@@H]4[C@H]3CC[C@@]21C	6	x	x	x	x
COc1ccc2c(c1)CC1(CN2C)C(=O)NC(=O)N(c2ccc(C)cc2)C1=O (stereo not drawn)	4	0	2	12	0
C/C(=C\c1csc(C)n1)[C@@H]1C[C@@H]2O[C@]2(C)CCC[C@H](C)[C@H](O)[C@@H](C)C(=O)C(C)(C)[C@@H](O)CC(=O)O1	-9	x	x	x	x
O=C(c1ccccc1)C(CN1CCCC1)c1ccccc1 (stereo not drawn)	-9	-56*	3	-5	-5
CC(O)CN1CCN(CC(=O)[O-])CCN(CC(=O)[O-])CCN(CC(=O)[O-])CC1.[Gd+3] (stereo not drawn)	4	x	x	x	x
Cc1ccccc1OCC(=O)N1CCN(CCc2ccccn2)CC1	-1	x	-1	1	4
Cc1cc(O)c2c3c(c(=O)oc2c1)CCC(C)C3 (stereo not drawn)	-1	-5	37*	-5	-35*
COc1ccc(Cl)cc1C(=O)C1CCCN(Cc2cnc(C)s2)C1 (stereo not drawn)	-8	-56*	2	1	6
CCN1C(=O)NC(=O)/C(=C\c2cn(CC(=O)N3CCCCC3C)c3ccccc23)C1=O (stereo not drawn)	-4	9	11	-1	-30*
O=c1c2ccccc2nc(/C=C/c2ccccc2F)n1-c1cccc(O)c1	3	x	1	-1	2
CCN(CC)Cc1nccn1-c1ccc([N+](=O)[O-])cc1C(=O)c1ccccc1Cl	-23	x	x	x	x
CCCSP(=O)(OCC)SCCC	8	x	x	x	x
N#Cc1ccc2nc(-c3ccc(CN4CCC(n5c(=O)[nH]c6ccccc65)CC4)cc3)c(-c3ccccc3)nc2c1	-9	-57*	x	x	x
O=C(NCCN1CCC(n2c(=O)[nH]c3ccccc32)CC1)c1ccc2ccccc2c1	-10	-55*	x	x	x
Cc1ccc(-c2nc(CN3C(=O)CN=C(c4ccccc4Cl)c4cc(Cl)ccc43)c(C)o2)cc1	8	x	4	-2	-5
CCCC(=O)Nc1ccc(N2CCN(CC)CC2)c(Cl)c1	-5	2	2	-12	-41*
CCN[C@@H](C)Cc1ccccc1	6	x	x	x	x
CCCc1nc(SC)ncc1C(=O)Nc1ccc(Cl)cc1C(=O)c1ccccc1	9	x	1	-1	10
N#CC1c2ccccc2C=CN1C(=O)c1ccc(N(CCCl)CCCl)cc1 (stereo not drawn)	-7	-81*	x	x	x
CC(Cc1cnccn1)NCc1c(C(=O)N2CCCCCCC2)nc2ccc(Cl)cn12 (stereo not drawn)	2	13	1	-1	-6
COC(=O)C1=C(c2c(C)noc2C)C[C@@H]2CC[C@H]1N2C(=O)N1CCCC1	58*	6	0	-4	x
CCOC(=O)C1(CCc2ccccc2)CCN(Cc2cccc3c2OCO3)CC1	-26	-81*	2	-8	-42*
COc1ccc(CCN(C)Cc2ccc(F)cc2F)cc1OC	-28	-77*	2	-6	-17
SMILES	DRD3 agonist	DRD3 antagonist	D1 ag	D1 potentiator	D1 antag
CC(C)CCNC(=O)CN1C(=O)CN=C(c2ccccc2)c2ccccc21	0	-13	2	0	7
CCN1CCN(Cc2cc(Br)ccc2O)CC1	-5	-73*	3	-4	2
COc1cc(Br)cc(CN2CCN(C)CC2)c1O	-57	u	3	-7	-4
CC(C)C[C@H](NC(=O)[C@@H]1CCCN1C(=O)[C@@H](N)Cc1ccc(O)cc1)C(=O)NCC(N)=O	10	5	1	7	-37*
[2H]C([2H])([2H])[C@H](N)Cc1ccccc1	7	x	x	x	x
CCOC(=O)C1(c2ccccc2)CCN(CCC(C#N)(c2ccccc2)c2ccccc2)CC1	-77	-72*	x	x	x
CC/C(CC(c1ccccc1)c1c(O)c2ccccc2oc1=O)=N\NC(N)=S (stereo not drawn)	2	1	4	-12	-32*
CN1C(=O)C(=Cc2cn(CC(=O)N3CCCC3)c3ccccc23)C(=O)N(C)C1=O	-16	-12	3	2	2
CCc1nc(SC)ncc1C(=O)Nc1ccc(Cl)cc1C(=O)c1ccccc1	4	x	2	7	17

Assay outcomes (PubChem BioAssay)
